Drawing on PubChem BioAssay (NCI), this text covers growth for 38 molecules.

The structures appear in SMILES notation. Compounds without any hit were thinned out: in the full panel of roughly 83,000, 20% have a hit.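 Growth was measured after 48 h exposure to one concentration of compound in 96-well plates. Values under 10 count as active.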 Activity calls are given as the source filed them.

This test concerns NCI-H322M lung. Description: NCI-60 one-dose screen, 48 h (100 = growth as untreated, 0 = no growth, -100 = all killed). The settings on record: 10 µM unless noted.
Consider `COc1cc2c(c(OC)c1OC)C(=O)CC(c1cccc(NC(=O)[C@@H](N)CC(C)C)c1)O2` (stereo partly drawn), for which the growth was 111% (inactive).

For the molecule `CN1CCN(/C(=N\c2sc(-c3ccccc3)nc2-c2ccccc2)c2ccccc2)CC1`, the growth was 82.8% (inactive).

As for `Cc1ccc(-c2nnc3ccc(N/N=C/c4ccccc4)nn23)cc1`, the growth was 91.4% (inactive).

On to `COc1ccc(C(=O)/C=C/c2ccccc2Br)cc1S(N)(=O)=O`, for which the growth was 20.6% (inactive).

With `CC1=C(C(=O)OCc2ccccc2)C(c2c(O)cc(O)cc2O)n2c(nc3ccccc32)N1` (stereo not drawn), the growth is 94.1% (inactive).

Regarding `CCCCc1c(Nn2cnnn2)no[n+]1[O-]`, the growth is 66.7% (inactive).

As to `CC(C)CSc1nc(NCCc2c[nH]c3ccccc23)c(C#N)c(-c2ccc(Cl)cc2)n1`, the growth was 86.5% (inactive).

Turning to `CN1CCc2c(sc3ncnc(N/N=C/c4ccc(Cl)cc4Cl)c23)C1`, the growth is 29.2% (inactive).

On to `N#Cc1c(-c2ccc(Br)cc2)nc2n[nH]c(-c3ccc(Br)cc3)c2c1-c1ccc(F)cc1`, for which the growth is 90.6% (inactive).

As for `CC(=O)OC[C@@]1(C)C2CC[C@]3(C)C(CC=C4C5CC(C)(C)CC[C@]5(C(=O)Nc5ccc(F)cc5)CC[C@]43C)[C@@]2(C)C[C@@H](OC(C)=O)[C@@H]1OC(C)=O` (stereo partly drawn), the growth was 60.3% (inactive).

Consider `NS(=O)(=O)c1ccc(N=Nc2c(O)n(CC(=O)Nc3ccccc3Cl)c3ccccc23)cc1`, for which the growth is 29.2% (inactive).

Turning to `CCCCNC(=S)Nc1ccc(OCc2nc3ccccc3[nH]2)cc1`, the growth was 80.7% (inactive).

Turning to `Cc1cc2nc3c4ccccc4n(CCCN(C)C)c3nc2cc1C`, the growth was -22.6% (active).

As to `COc1cc2c(c(OC)c1OC)C(=O)CC(c1cccc(NC(=O)c3cc(NC(=O)[C@@H](N)CO)ccc3C)c1)O2` (stereo partly drawn), the growth is 108% (inactive).

As for `CC(=O)OC[C@@]1(C)C2CC[C@]3(C)C(CC=C4C5CC(C)(C)CC[C@]5(C(=O)Nc5ccc(C)cc5)CC[C@]43C)[C@@]2(C)C[C@@H](OC(C)=O)[C@@H]1OC(C)=O` (stereo partly drawn), the growth is 72.8% (inactive).

Consider `Cc1ccc(C(=O)CSc2nc3ccc(F)cc3c(=O)n2-c2ccc(Cl)cc2)cc1`, for which the growth is 64.8% (inactive).

For `COc1ccc(-c2ccnc(SCc3cc4cc(Cl)ccc4[nH]c3=O)n2)cc1`, the growth was 87.8% (inactive).

As for `COc1cc(-c2ccc(/C=N/NC(=O)c3[nH]c4ccc(Br)cc4c3-c3ccccc3)o2)cc(OC)c1OC`, the growth is 81.2% (inactive).

For the molecule `CC1=C(C(=O)OC(C)C)C(c2cccc(O)c2)NC(=S)N1` (stereo not drawn), the growth is 103% (inactive).

On to `COc1cccc(COc2ccc(NC(=O)Nc3ccc(Cl)c(C(F)(F)F)c3)cc2)c1`, for which the growth is 16.3% (inactive).

As for `COc1ccc(C(=O)Nc2n[nH]c(Nc3ccccc3)c2C#N)cc1`, the growth was 106% (inactive).

With `O=C(c1ccc(OCCN2CCOCC2)cc1)C1[C@H](c2ccc(Cl)cc2)[C@@H](c2ccccc2)NC12C(=O)Nc1ccc(Cl)cc12` (stereo partly drawn), the growth was 55.6% (inactive).

Turning to `O=C(N=Nc1c(O)[nH]c2ccc([N+](=O)[O-])cc12)c1ccc2nc(-c3ccccc3)[nH]c2c1`, the growth was 104% (inactive).

Consider `CCN(CC)C(=O)N/C(N)=N/c1nc2ccccc2s1`, for which the growth is 81.4% (inactive).

With `Nc1nnc(-c2c[nH]c3ncc(Br)cc23)c(-c2c[nH]c3ccc(F)cc23)n1`, the growth is 50.5% (inactive).

In the case of `O=C(COc1ccc(NC(=O)Nc2ccccc2)cc1)N=Nc1c(O)[nH]c2ccc([N+](=O)[O-])cc12`, the growth was 37.7% (inactive).

For `CC(=O)Nc1ccc(-n2cnc3cc(-c4ccc(O)cc4)ccc32)cc1C(F)(F)F`, the growth was 41.1% (inactive).

On to `CN(C)CCn1c2ccccc2c2nc3cc4ccccc4cc3nc21`, for which the growth is 29.6% (inactive).

As for `COc1cc2oc(-c3cccc(C(=O)Nc4cccc([N+](=O)[O-])c4)c3)cc(=O)c2c(OC)c1OC`, the growth is 40.2% (inactive).

As to `Cc1cccc(NC(=O)[C@]23CCC(C)(C)CC2C2=CCC4[C@@]5(C)C[C@@H](O)[C@H](O)[C@@](C)(CO)C5CC[C@@]4(C)[C@]2(C)CC3)c1` (stereo partly drawn), the growth is 51.6% (inactive).

For `O=C(/C=C/c1cccc(OCc2ccccc2)c1)c1nc2ccccc2[nH]1`, the growth was 92.3% (inactive).

Take `COc1ccc(N2N=C(c3ccc4c(c3)OCO4)CC2c2cccc(NC(=O)CCNS(=O)(=O)c3ccc(Cl)cc3)c2)cc1` (stereo not drawn): the growth is 51.8% (inactive).

With `CN(C)c1ccnc(CNCCSC2(c3ccccc3)c3ccccc3C=Cc3ccccc32)c1`, the growth was 29.1% (inactive).

For `CC1=C(C(=O)c2ccccc2)C(c2ccc(-n3cncn3)cc2)n2c(nc3ccccc32)N1` (stereo not drawn), the growth was 79.5% (inactive).

`Cc1cnc(C(=O)NNc2nc3cc(F)ccc3n3c(C(=O)N4CC5CC(C4)N5)ccc23)cn1`: the growth is 35.4% (inactive).

Turning to `CN(C)CCCNC(=O)c1cc(NC(=O)c2cc(NC(=O)c3ccc(C#Cc4ccccc4)cc3)cn2C)cn1C`, the growth is 38.9% (inactive).

With `N/C(=N\N=C\c1ccc([N+](=O)[O-])cc1)c1c(N)nc(=S)[nH]c1-c1ccc(Cl)cc1Cl`, the growth is 100% (inactive).

For `C=C1CCC2C3(C)COC(c4cccc(F)c4)OC3CCC2(C)C1C/C=C1/C(=O)OCC1O` (stereo not drawn), the growth is 53.3% (inactive).
